Reference: PubChem BioAssay AID1159580 (chemical genetic matrix, 2015)
In all, about 5,500 compounds went through this assay and about 2,000 (36%) were called active. Roughly 18% stayed inconclusive and do not appear here. Rule as the data show it: active = normalized growth mostly below about 0.91 (no sharp cut-off); inconclusive = no clear call, values can overlap the other calls; inactive = mostly above about 0.92. This is one part of the list.

Experiment: chemical genetic growth profiling, strain panel (AID 1159580);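 also: tested at 20 µM; growth read once vehicle control cultures reached saturation at 30 °C; 1 = growth at the plate median or of vehicle wells; lower values mean less growth of the strain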
Conditions: growth OD

Measured: normalized growth

CC(=O)O[C@H]1CC[C@]2(C)C3CC(=O)[C@]4(C)C(C(C)=O)=CCC4C3CC[C@H]2C1 (stereo partly specified)
inactive: S. cerevisiae deletion strains, locus YAL021C, strain ccr4, hits give low values 1 | S. cerevisiae deletion strains, locus YAL026C, strain drs2, hits give low values 0.997 | S. cerevisiae deletion strains, locus YAL030W, strain snc1, hits give low values 1 | S. cerevisiae deletion strains, locus YBL061C, strain skt5, hits give low values 0.994 | S. cerevisiae deletion strains, locus YBR009C, strain hhf1, hits give low values 0.996 | S. cerevisiae deletion strains, locus YBR021W, strain FUR4, hits give low values 1 | S. cerevisiae deletion strains, locus YBR023C, strain chs3, hits give low values 0.995 | S. cerevisiae deletion strains, locus YBR171W, strain sec66, hits give low values 0.995 | S. cerevisiae deletion strains, locus YBR229C, strain ROT2, hits give low values 0.997 | S. cerevisiae deletion strains, locus YBR231C, strain swc5, hits give low values 1 | S. cerevisiae deletion strains, locus YBR279W, strain paf1, hits give low values 0.996 | S. cerevisiae deletion strains, locus YCL011C, strain gbp2, hits give low values 0.984 | S. cerevisiae deletion strains, locus YCL016C, strain dcc1, hits give low values 0.992 | S. cerevisiae deletion strains, locus YCL029C, strain bik1, hits give low values 0.987 | S. cerevisiae deletion strains, locus YCL061C, strain MRC1, hits give low values 0.994 | S. cerevisiae deletion strains, locus YCL069W, strain vba3, hits give low values 0.992 | S. cerevisiae deletion strains, locus YCR088W, strain abp1, hits give low values 0.987 | S. cerevisiae deletion strains, locus YDL005C, strain med2, hits give low values 0.984 | S. cerevisiae deletion strains, locus YDL035C, strain GPR1, hits give low values 0.956 | S. cerevisiae deletion strains, locus YDL040C, strain nat1, hits give low values 0.993 | S. cerevisiae deletion strains, locus YDL074C, strain BRE1, hits give low values 0.967 | S. cerevisiae deletion strains, locus YDL101C, strain DUN1, hits give low values 1 | S. cerevisiae deletion strains, locus YDL185W, strain tfp1, hits give low values 1.02 | S. cerevisiae deletion strains, locus YDL192W, strain arf1, hits give low values 0.978 | S. cerevisiae deletion strains, locus YDR001C, strain nth1, hits give low values 0.994 | S. cerevisiae deletion strains, locus YDR069C, strain doa4, hits give low values 1.02 | S. cerevisiae deletion strains, locus YDR101C, strain arx1, hits give low values 0.988 | S. cerevisiae deletion strains, locus YDR137W, strain rgp1, hits give low values 0.924 | S. cerevisiae deletion strains, locus YDR159W, strain sac3, hits give low values 0.921 | S. cerevisiae deletion strains, locus YDR162C, strain NBP2, hits give low values 0.987 | S. cerevisiae deletion strains, locus YDR195W, strain ref2 1 | S. cerevisiae deletion strains, locus YDR297W, strain sur2, hits give low values 0.998 | S. cerevisiae deletion strains, locus YDR318W, strain mcm21, hits give low values 0.988 | S. cerevisiae deletion strains, locus YDR334W, strain swr1, hits give low values 1.01 | S. cerevisiae deletion strains, locus YDR335W, strain msn5, hits give low values 1 | S. cerevisiae deletion strains, locus YDR388W, hits give low values 0.998 | S. cerevisiae deletion strains, locus YDR502C, strain sam2, hits give low values 0.978 | S. cerevisiae deletion strains, locus YEL003W, strain gim4, hits give low values 0.996 | S. cerevisiae deletion strains, locus YEL037C, strain rad23, hits give low values 1.01 | S. cerevisiae deletion strains, locus YEL061C, strain CIN8 (second series), hits give low values 1 | S. cerevisiae deletion strains, locus YEL061C, strain CIN8, hits give low values 0.993 | S. cerevisiae deletion strains, locus YER015W, strain faa2, hits give low values 1 | S. cerevisiae deletion strains, locus YER016W, strain bim1, hits give low values 0.994 | S. cerevisiae deletion strains, locus YER110C, hits give low values 1.01 | S. cerevisiae deletion strains, locus YER111C, strain swi4, hits give low values 1.01 | S. cerevisiae deletion strains, locus YER155C, strain BEM2 (second series), hits give low values 0.963 | S. cerevisiae deletion strains, locus YER155C, strain BEM2, hits give low values 0.983 | S. cerevisiae deletion strains, locus YER167W, strain BCK2, hits give low values 0.982 | S. cerevisiae deletion strains, locus YFR010W, strain ubp6, hits give low values 1 | S. cerevisiae deletion strains, locus YGL078C, strain dbp3, hits give low values 1.01 | S. cerevisiae deletion strains, locus YGL086W, strain mad1, hits give low values 0.968 | S. cerevisiae deletion strains, locus YGL167C, strain pmr1, hits give low values 0.985 | S. cerevisiae deletion strains, locus YGL173C, strain kem1, hits give low values 0.995 | S. cerevisiae deletion strains, locus YGL227W, strain vid30, hits give low values 0.996 | S. cerevisiae deletion strains, locus YGL240W, strain doc1, hits give low values 1.01 | S. cerevisiae deletion strains, locus YGL248W, strain PDE1, hits give low values 0.99 | S. cerevisiae deletion strains, locus YGL253W, strain hxk2, hits give low values 0.982 | S. cerevisiae deletion strains, locus YGR078C, strain PAC10, hits give low values 0.983 | S. cerevisiae deletion strains, locus YGR135W, strain pre9, hits give low values 1.01 | S. cerevisiae deletion strains, locus YGR229C, strain SMI1, hits give low values 0.995 | S. cerevisiae deletion strains, locus YGR252W, strain gcn5, hits give low values 1.05 | S. cerevisiae deletion strains, locus YHR013C, strain ard1, hits give low values 0.934 | S. cerevisiae deletion strains, locus YHR027C, strain rpn1, hits give low values 0.988 | S. cerevisiae deletion strains, locus YHR079C, strain IRE1 (second series), hits give low values 0.997 | S. cerevisiae deletion strains, locus YHR094C, strain hxt1, hits give low values 1 | S. cerevisiae deletion strains, locus YHR129C, strain ARP1, hits give low values 0.982 | S. cerevisiae deletion strains, locus YHR142W, strain chs7, hits give low values 0.972 | S. cerevisiae deletion strains, locus YHR200W, strain rpn10, hits give low values 1.01 | S. cerevisiae deletion strains, locus YIL066C, strain RNR3, hits give low values 0.98 | S. cerevisiae deletion strains, locus YIL073C, strain SPO22, hits give low values 1.03 | S. cerevisiae deletion strains, locus YIL125W, strain kgd1, hits give low values 0.989 | S. cerevisiae deletion strains, locus YIR030C, strain dcg1, hits give low values 0.998 | S. cerevisiae deletion strains, locus YJL092W, strain hpr5, hits give low values 0.988 | S. cerevisiae deletion strains, locus YJL095W, strain BCK1 (second series), hits give low values 0.997 | S. cerevisiae deletion strains, locus YJL095W, strain BCK1, hits give low values 1.02 | S. cerevisiae deletion strains, locus YJL115W, strain asf1, hits give low values 1 | S. cerevisiae deletion strains, locus YJL129C, strain trk1, hits give low values 1.01 | S. cerevisiae deletion strains, locus YJL134W, strain LCB3, hits give low values 0.988 | S. cerevisiae deletion strains, locus YJL154C, strain vps35, hits give low values 1 | S. cerevisiae deletion strains, locus YJL164C, strain tpk1, hits give low values 0.988 | S. cerevisiae deletion strains, locus YJL166W, strain qcr8, hits give low values 0.991 | S. cerevisiae deletion strains, locus YJL168C, strain set2, hits give low values 0.995 | S. cerevisiae deletion strains, locus YJL187C, strain SWE1 (second series), hits give low values 1.01 | S. cerevisiae deletion strains, locus YJR043C, strain POL32, hits give low values 1.01 | S. cerevisiae deletion strains, locus YKL009W, strain mrt4, hits give low values 0.965 | S. cerevisiae deletion strains, locus YKL068W, hits give low values 0.988 | S. cerevisiae deletion strains, locus YKL085W, strain MDH1 (second series), hits give low values 0.992 | S. cerevisiae deletion strains, locus YKL085W, strain MDH1, hits give low values 0.992 | S. cerevisiae deletion strains, locus YKL160W, strain elf1, hits give low values 0.996 | S. cerevisiae deletion strains, locus YKR026C, strain gcn3, hits give low values 0.972 | S. cerevisiae deletion strains, locus YKR091W, strain srl3, hits give low values 0.993 | S. cerevisiae deletion strains, locus YLL001W, strain dnm1, hits give low values 0.986 | S. cerevisiae deletion strains, locus YLL026W, hits give low values 0.994 | S. cerevisiae deletion strains, locus YLL041C, strain sdh2, hits give low values 0.991 | S. cerevisiae deletion strains, locus YLR027C, strain aat2, hits give low values 0.993 | S. cerevisiae deletion strains, locus YLR039C, strain RIC1, hits give low values 1 | S. cerevisiae deletion strains, locus YLR058C, strain SHM2, hits give low values 1.02 | S. cerevisiae deletion strains, locus YLR102C, strain apc9, hits give low values 1 | S. cerevisiae deletion strains, locus YLR221C, strain rsa3, hits give low values 0.978 | S. cerevisiae deletion strains, locus YLR258W, strain gsy2, hits give low values 1 | S. cerevisiae deletion strains, locus YLR262C, strain YPT6 (second series), hits give low values 0.961 | S. cerevisiae deletion strains, locus YLR262C, strain YPT6, hits give low values 0.944 | S. cerevisiae deletion strains, locus YLR268W, strain sec22, hits give low values 0.965 | S. cerevisiae deletion strains, locus YLR320W, strain mms22, hits give low values 0.922 | S. cerevisiae deletion strains, locus YLR330W, strain CHS5, hits give low values 0.969 | S. cerevisiae deletion strains, locus YLR342W, strain FKS1 (second series), hits give low values 0.947 | S. cerevisiae deletion strains, locus YLR342W, strain FKS1, hits give low values 0.976 | S. cerevisiae deletion strains, locus YLR357W, strain rsc2, hits give low values 1.01 | S. cerevisiae deletion strains, locus YLR370C, strain arc18, hits give low values 1.01 | S. cerevisiae deletion strains, locus YLR371W, strain rom2, hits give low values 1.02 | S. cerevisiae deletion strains, locus YLR384C, strain iki3, hits give low values 0.984 | S. cerevisiae deletion strains, locus YML016C, strain PPZ1, hits give low values 1 | S. cerevisiae deletion strains, locus YML032C, strain rad52, hits give low values 1 | S. cerevisiae deletion strains, locus YML120C, strain ndi1, hits give low values 1 | S. cerevisiae deletion strains, locus YML124C, strain tub3, hits give low values 1 | S. cerevisiae deletion strains, locus YMR058W, strain fet3, hits give low values 0.986 | S. cerevisiae deletion strains, locus YMR078C, strain ctf18, hits give low values 0.999 | S. cerevisiae deletion strains, locus YMR125W, strain sto1, hits give low values 1.01 | S. cerevisiae deletion strains, locus YMR129W, hits give low values 0.991 | S. cerevisiae deletion strains, locus YMR205C, strain PFK2, hits give low values 0.95 | S. cerevisiae deletion strains, locus YMR223W, strain ubp8, hits give low values 0.993 | S. cerevisiae deletion strains, locus YMR231W, strain pep5, hits give low values 1.01 | S. cerevisiae deletion strains, locus YMR307W, strain GAS1, hits give low values 0.97 | S. cerevisiae deletion strains, locus YNL067W, strain RPL9B, hits give low values 1.02 | S. cerevisiae deletion strains, locus YNL209W, strain ssb2, hits give low values 1.01 | S. cerevisiae deletion strains, locus YNL233W, strain BNI4, hits give low values 0.988 | S. cerevisiae deletion strains, locus YNL248C, strain rpa49, hits give low values 0.984 | S. cerevisiae deletion strains, locus YNL250W, strain rad50, hits give low values 1.01 | S. cerevisiae deletion strains, locus YNL271C, strain bni1, hits give low values 1.01 | S. cerevisiae deletion strains, locus YNL298W, strain CLA4, hits give low values 1 | S. cerevisiae deletion strains, locus YNL307C, strain MCK1, hits give low values 0.934 | S. cerevisiae deletion strains, locus YNL322C, strain KRE1 (second series), hits give low values 0.975 | S. cerevisiae deletion strains, locus YNR049C, strain mso1, hits give low values 0.99 | S. cerevisiae deletion strains, locus YNR052C, strain pop2, hits give low values 1.03 | S. cerevisiae deletion strains, locus YOL006C, strain TOP1, hits give low values 0.907 | S. cerevisiae deletion strains, locus YOL012C, strain htz1 1.19 | S. cerevisiae deletion strains, locus YOL147C, strain pex11, hits give low values 1 | S. cerevisiae deletion strains, locus YOR001W, strain rrp6, hits give low values 0.995 | S. cerevisiae deletion strains, locus YOR061W, strain CKA2, hits give low values 1 | S. cerevisiae deletion strains, locus YOR069W, strain VPS5, hits give low values 0.997 | S. cerevisiae deletion strains, locus YOR070C, strain gyp1, hits give low values 1.01 | S. cerevisiae deletion strains, locus YOR080W, strain dia2, hits give low values 1.01 | S. cerevisiae deletion strains, locus YOR083W, strain WHI5, hits give low values 1 | S. cerevisiae deletion strains, locus YOR106W, strain vam3, hits give low values 1.01 | S. cerevisiae deletion strains, locus YOR136W, strain idh2, hits give low values 0.984 | S. cerevisiae deletion strains, locus YOR144C, strain elg1, hits give low values 1 | S. cerevisiae deletion strains, locus YOR184W, strain ser1, hits give low values 0.893 | S. cerevisiae deletion strains, locus YOR265W, strain rbl2, hits give low values 1 | S. cerevisiae deletion strains, locus YOR270C, strain vph1, hits give low values 0.843 | S. cerevisiae deletion strains, locus YOR290C, strain snf2, hits give low values 0.996 | S. cerevisiae deletion strains, locus YOR316C, strain cot1, hits give low values 0.996 | S. cerevisiae deletion strains, locus YPL051W, strain arl3, hits give low values 0.998 | S. cerevisiae deletion strains, locus YPL078C, strain atp4, hits give low values 0.991 | S. cerevisiae deletion strains, locus YPL106C, strain sse1, hits give low values 0.976 | S. cerevisiae deletion strains, locus YPL240C, strain hsp82, hits give low values 0.995 | S. cerevisiae deletion strains, locus YPL241C, strain CIN2, hits give low values 0.988 | S. cerevisiae deletion strains, locus YPR119W, strain clb2, hits give low values 1 | S. cerevisiae deletion strains, locus YPR141C, strain kar3, hits give low values 1 | S. cerevisiae deletion strains, locus YPR163C, strain tif3, hits give low values 0.983 | S. cerevisiae deletion strains, locus YPR167C, strain met16, hits give low values 0.994 | S. cerevisiae deletion strains, strain wtn01, hits give low values 0.973 | S. cerevisiae strains, strain wild type, hits give low values 0.996
active: S. cerevisiae deletion strains, locus YDR392W, strain spt3, hits give low values 0.628 | S. cerevisiae deletion strains, locus YKR001C, strain vps1, hits give low values 0.897 | S. cerevisiae deletion strains, locus YLR418C, strain cdc73, hits give low values 0.839 | S. cerevisiae deletion strains, locus YNL071W, strain lat1, hits give low values 0.91
